The values below come from ChEMBL document CHEMBL3433997, “St. Jude Leishmania screening dataset” (2016).

Holding throughout (format): functional
Assay [1] has as its target Solute carrier family 2, facilitated glucose transporter member 1 (Homo sapiens) (UniProt P11166). Description: ST_JUDE_LEISH: Cytotoxicity at 2uM final concentration against transgenic Leishmania Mexicana promastigotes LmGLUT1 that are glucose transport deficient and complemented with the human glucose transporter GLUT1. Activity is measured by DNA content using SYBR green in vitro.

Assay [2] has as its target Hexose transporter 1 (Plasmodium falciparum) (UniProt O97467). Description: ST_JUDE_LEISH: Cytotoxicity at 2uM final concentration against transgenic Leishmania Mexicana promastigotes LmPfHT that are glucose transport deficient and complemented with the Plasmodium falciparum hexose transporter. Activity is measured by DNA content using SYBR green in vitro.
Assay [3] deals with Glucose transporter (Leishmania mexicana) (UniProt O61059). The experiment in a line: ST_JUDE_LEISH: Cytotoxicity at 2uM final concentration against transgenic Leishmania Mexicana promastigotes LmGT2 that are glucose transport deficient and complemented with the L. Mexicana glucose transporter 2. Activity is measured by DNA content using SYBR green in vitro.

Chain of Solute carrier family 2, facilitated glucose transporter member 1 (Homo sapiens) (P11166 whole entry): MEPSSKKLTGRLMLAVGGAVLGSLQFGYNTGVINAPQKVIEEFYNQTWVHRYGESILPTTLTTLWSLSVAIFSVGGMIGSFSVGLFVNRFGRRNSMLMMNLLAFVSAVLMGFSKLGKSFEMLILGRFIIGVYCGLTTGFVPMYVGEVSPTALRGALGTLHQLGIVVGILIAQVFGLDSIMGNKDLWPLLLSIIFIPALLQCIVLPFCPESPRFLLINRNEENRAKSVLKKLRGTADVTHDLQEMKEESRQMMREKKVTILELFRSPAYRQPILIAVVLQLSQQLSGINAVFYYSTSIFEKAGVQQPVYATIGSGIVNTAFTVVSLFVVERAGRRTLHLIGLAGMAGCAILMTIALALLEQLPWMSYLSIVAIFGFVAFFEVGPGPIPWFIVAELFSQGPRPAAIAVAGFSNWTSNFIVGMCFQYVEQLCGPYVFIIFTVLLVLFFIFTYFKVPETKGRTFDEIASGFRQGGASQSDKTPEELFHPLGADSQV

A word on the inhibition: it is the drop in the measured response relative to a control, in per cent. In the case of `Nc1ccc(-c2nc3cc(Cc4ccc5[nH]c(-c6ccc(N)cc6)nc5c4)ccc3[nH]2)cc1`, the inhibition in assay [1] is 0.06%; in assay [2] it was -2.2%; in assay [3], -2.11%.
Consider `COc1ccc2nccc([C@@H](O)CN3CCC(NC(=O)c4ccc(Cl)c(OC)c4)CC3)c2c1`, for which the inhibition in assay [1] stood at 4.62%; in assay [2] it was 7.71%; in assay [3], 0.22%.
For `COc1ccc(Nc2nccc(N3CCC(NC(=O)c4cccc(C#N)c4)C3)n2)cc1` (configuration not stated), the inhibition is 2.52% in assay [1], 4.34% in assay [2] and 3.91% in assay [3].
Turning to `Cc1ccc(NC(=O)N2CCN(CCCCCNC(=O)/C=C/c3ccc(Cl)c(Cl)c3)CC2)cc1C`, the inhibition in assay [1] was found to be 8.95%; in assay [2], 7.71%; in assay [3], 6.33%.
Turning to `O=C(c1cc(-c2cccs2)n[nH]1)N1CCN(S(=O)(=O)c2ccc(Cl)cc2)CC1`, the inhibition in assay [1] is 2.31%; in assay [2], 2.77%; in assay [3], 1.76%.
With `Cc1cc2nc(-c3ccc(C(=O)NC4CCN(Cc5ccccc5)CC4)s3)[nH]c2cc1C`, the inhibition in assay [1] was 2.92%; in assay [2] it was 2.77%; in assay [3], 2.98%.
In the same order, the values of `CCN(CC)CCCNc1ncc2c(-c3ccc(NC(=O)Nc4cc(C(F)(F)F)ccc4F)cc3)nn(C)c2n1` are 4.51%, 4.18% and 4.62%.
With `Oc1ccc(CCNc2nc(NCCOc3ccccc3-c3ccccc3)nc(N3CCNCC3)n2)cc1`, the inhibition turned out to be 1.26% in assay [1], 0.85% in assay [2] and 1.75% in assay [3].
`CCOC(=O)c1cn(CC)c2cc(N3CCCCCC3)c(F)cc2c1=O`: the inhibition came to 10.3% in assay [1], 4.48% in assay [2] and 3.87% in assay [3].
For the molecule `OC1CCC(Nc2ccc3ncc(-c4ccc(Cl)cc4)n3n2)CC1` (configuration not stated), the inhibition in assay [1] stood at 8.13%; in assay [2], 3.98%; in assay [3], 4.08%.
As to `CC(C)C[C@H](NC(=O)c1ccc(OCCN2CCOCC2)cc1)C(=O)N[C@H](/C=N/N1CC(=O)NC1=O)CCc1ccccc1`, the inhibition in assay [1] came to 3.3%; in assay [2], 4.15%; in assay [3], 2.88%.
As to `O=C(NCc1cccc2ccccc12)[C@@H]1CCCN1C(=O)c1ccc(O)c(-c2ccc(Cl)c(Cl)c2)c1`, the inhibition in assay [1] turned out to be 3.99%; in assay [2] it was 2.59%; in assay [3], 1.99%.
On the same counts, the results for `O=C(Nc1cccc(CN2CCN(Cc3ccc(O)cc3)CC2)c1)c1cccc(C(F)(F)F)c1` are 6.03%, 6.51% and 4.56%.
As to `CC1(C)C(=O)Nc2ccccc2N1C(=O)CN1CCN(c2ccccc2O)CC1`, the results for the inhibition in assay [1], in assay [2] and in assay [3] were 0.51%, -0.55% and -3.82%, respectively.
For the molecule `c1ccc(CNc2nc(NCCc3c[nH]cn3)nc(NCc3cccc4ccccc34)n2)cc1`, the inhibition was -1.52% in assay [1], 0.21% in assay [2] and -0.28% in assay [3].
With `Cc1cc(N[C@@H](CC(C)C)C(=O)Nc2ccccc2)nc(NCc2ccccc2C)n1`, the inhibition amounted to 8.7% in assay [1], 8.35% in assay [2] and 5.01% in assay [3].
Take `CNC(=O)c1cnc(Nc2ccc(OCC(O)CN(C)C)cc2)nc1Nc1cccc(OC(C)C)c1` (configuration not stated): the inhibition in assay [1] is 2.84%; in assay [2], -0.45%; in assay [3], 1.38%.
For the molecule `Cc1onc(-c2ccccc2Cl)c1C(=O)Nc1cc(Cl)c(Cl)cc1Cl`, the inhibition in assay [1] was 3.43%; in assay [2], 5.64%; in assay [3], 4.95%.
Consider `Cc1cccc(CNc2nccc3[nH]c4ccccc4c23)c1`, for which the results for the inhibition in assay [1], in assay [2] and in assay [3] were 4.82%, 4.77% and 1.28%, respectively.
On to `CNC(=O)c1nc(-c2ccccc2)[nH]c1NC(C)=O`, for which the results for the inhibition in assay [1], in assay [2] and in assay [3] were 2.72%, 3.44% and 2.17%, respectively.
On to `CCCC1N=C(N)N=C(N)N1c1ccc(CC)cc1` (configuration not stated), for which the figures for the inhibition in assay [1], in assay [2] and in assay [3] were 1.98%, 0.44% and 1.72%, respectively.
On the same counts, the results for `N#Cc1cccc(NC(=O)Nc2ccc(-c3cccc(-c4nc5cc(F)ccc5[nH]4)c3)cc2)c1` are 3.67%, 1.58% and 4.18%.
For `Cc1cc(N[C@@H](CC(C)C)C(=O)NCc2cccc(F)c2)nc(Nc2ccccc2)n1`, the inhibition was 4.15% in assay [1], 2.87% in assay [2] and 1.1% in assay [3].
As to `COc1cc(Cc2cnc(N)nc2N)cc(OCCNC(=O)OCc2ccccc2)c1OC`, the figures for the inhibition in assay [1], in assay [2] and in assay [3] were -1.11%, -1.55% and -1.22%, respectively.
On to `CCOc1cc2ncnc(Nc3ccc(OCc4c(Cl)cccc4Cl)c(OC)c3)c2cc1OCC`, for which the inhibition in assay [1] amounted to 4.01%; in assay [2], 4.16%; in assay [3] it was 3.54%.
With `Cc1ccc(S(=O)(=O)N2CCCN(C(=O)c3cc(-c4ccccc4)[nH]n3)CC2)cc1`, the results for the inhibition in assay [1], in assay [2] and in assay [3] were -1.48%, 0.45% and 0.04%, respectively.
In the same order, the values of `COc1ccc2nccc([C@@H](O)CN3CCC(NCCOc4cc(F)cc(F)c4)CC3)c2c1` are 9.84%, 19.3% and 4.32%.
For `CCC(C)(CC)C(=O)n1ncc2c3c(N)nc(N)nc3ccc21`, the inhibition in assay [1] was 65.8%; in assay [2], 79.2%; in assay [3] it was 58.6%.
In the case of `O=C(Nc1ccc(S(=O)(=O)N2CCCCC2)cc1)c1cc(-c2ccccc2O)n[nH]1`, the inhibition turned out to be 11.8% in assay [1], 12% in assay [2] and 10.8% in assay [3].
With `CC1(C)N=C(N)N=C(N)N1c1ccc(Oc2ccccc2)cc1`, the inhibition came to 1.59% in assay [1], 1.71% in assay [2] and 2.8% in assay [3].
For the molecule `Cc1nc2ccccc2c(=O)n1/N=C/c1ccccc1[N+](=O)[O-]`, the inhibition was determined as 3% in assay [1], 1.45% in assay [2] and 2.65% in assay [3].
For the molecule `COc1ccccc1C1CCN(CCN2CCC(NC(=O)c3ccc(-c4ccc(C#N)cc4)cc3)CC2)CC1`, the figures for the inhibition in assay [1], in assay [2] and in assay [3] were -0.2%, 2.09% and 1.89%, respectively.
As for `COc1ccc(N2CCN(CCCCNC(=O)c3ccc(NC(=O)c4ccc(Cl)cc4)cc3)CC2)c(C)c1`, the figures for the inhibition in assay [1], in assay [2] and in assay [3] were 10.4%, 8.02% and 9.07%, respectively.
In the same order, the values of `Cc1ccc(F)cc1S(=O)(=O)Nc1ccc(CCN2CCC(N3CCCCC3)CC2)cc1` are 0.5%, -0.31% and 1.36%.
